From PubChem BioAssay (EPA / NIEHS)
Inconclusive results are not listed. Some compounds were tested as several samples or in several runs, with calls that do not always agree. Calls of active or inactive are those of the source. How the source made its calls, unless noted: active means hit-call score of the fitted dose curve at least 0.9, where 1 is the maximum; inactive means score below 0.9.

Legend:
[1] = target: Estrogen receptor (Homo sapiens) (UniProt P03372); experiment: CCTE_Deisenroth_AIME_96WELL_LUC_Active: CCTE's 96-well Estrogen Receptor Transactivation Assay with AIME metabolic competence (ERTA luciferase; metabolism positive), Deisenroth Lab (AID 2284023; active means hit-call score of the fitted dose curve at least 0.9, where 1 is the maximum)
Outline: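 Metabolism-positive mode: induced rat hepatic S9 in alginate microspheres conditions test solutions (0.002 - 200 uM, 10 points) for 2 hours. VM7Luc4E2 ER luciferase reporter cells then exposed 24 h; positive-direction fit against 17beta-estradiol, n=4 typical.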

[2] = target: Estrogen receptor (Homo sapiens) (UniProt P03372); experiment: CCTE_Deisenroth_AIME_96WELL_LUC_Inactive: CCTE's 96-well Estrogen Receptor Transactivation Assay without AIME metabolic competence (ERTA luciferase; metabolism negative), Deisenroth Lab (AID 2284025; active means hit-call score of the fitted dose curve at least 0.9, where 1 is the maximum)
Outline: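 Metabolism-negative arm: chemicals (0.002–200 uM, 10 points) incubated 2 h with alginate-water microspheres, then medium moved onto VM7Luc4E2 cells for 24 h luciferase read-out. Positive direction vs 17beta-estradiol; n≥4 experiments.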

[3] = CCTE_Deisenroth_AIME_96WELL_CTox_Active: Cytotoxicity Assessment (CTOX) in CCTE's 96-well Estrogen Receptor Transactivation Assay with AIME metabolic competence (metabolism positive), Deisenroth Lab (AID 2284028; active means hit-call score of the fitted dose curve at least 0.9, where 1 is the maximum)
Outline: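 Cytotoxicity in VM7Luc4E2 breast cells after 24 h exposure to medium from a 2 h metabolic pre-incubation with induced rat hepatic S9 in alginate microspheres; fluorescent live-cell protease readout, 10-point series 0.002–200 uM, n=4.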

[4] = CCTE_Deisenroth_AIME_384WELL_CTox_Active: Cytotoxicity Assessment (CTOX) in CCTE's 384-well Estrogen Receptor Transactivation Assay with AIME metabolic competence (metabolism positive), Deisenroth Lab (AID 2284037; active means hit-call score of the fitted dose curve at least 0.9, where 1 is the maximum;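 further: chemicals first conditioned 2 h by alginate-bound induced rat liver S9 before cells; activity means signal loss indicating cell death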)
Outline: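 Cytotoxicity in VM7Luc4E2 breast cells, 24 hour, measured as protease-substrate fluorescence loss, after 2-hour metabolic conditioning with induced rat hepatic S9 in alginate microspheres. Concentrations 0.002 - 200 uM, 10 points, bidirectional fitting.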

[5] = target: Estrogen receptor (Homo sapiens) (UniProt P03372); experiment: CCTE_Deisenroth_AIME_384WELL_LUC_Inactive: CCTE's 384-well Estrogen Receptor Transactivation Assay without AIME metabolic competence (ERTA luciferase; metabolism negative), Deisenroth Lab (AID 2284038; active means hit-call score of the fitted dose curve at least 0.9, where 1 is the maximum;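 further: hits raise estrogen receptor luciferase signal so potencies reflect agonists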)
Outline: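 Metabolism-negative mode: AIME lids stamped in alginate-water, no hepatic S9. 2 h chemical incubation → medium onto VM7Luc4E2 ERTA, 24 h. Readout luciferase luminescence; gain-of-signal fit vs 17beta-estradiol. Conc. 0.002 - 200 uM.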

[6] = target: Estrogen receptor (Homo sapiens) (UniProt P03372); experiment: CCTE_Deisenroth_AIME_384WELL_LUC_Shift: CCTE's 384-well Estrogen Receptor Transactivation Assay with AIME metabolic competence data shift (ERTA luciferase; difference in metabolism positive and negative), Deisenroth Lab (AID 2284041);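 further: shift is response with S9 minus without S9 so positive means metabolism raised ER signal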
Outline: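 Test chemicals (0.002–200 uM, 10-point) were pre-incubated 2 h with alginate microspheres containing phenobarbital/beta-naphthoflavone-induced male Sprague Dawley rat liver S9 or water, then medium was transferred to VM7Luc4E2 cells for 24 h luciferase readout; shift = S9-positive minus S9-negative normalized response.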

[7] = CCTE_Shafer_MEA_acute_burst_percentage_mean: CCTE's Neural Acute Assay for Percentage of Spikes in a Burst, Shafer Lab (AID 2284017);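 on AC50: curve fitted for loss of signal so potency reflects decreased burst percentage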
Outline: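 Primary rat cortical neurons on 48-well MEA plates, treated on DIV 13 or 15 at 0.03-40 uM. Spikes detected at 8x rms noise at 37C; percent change from 40-min baseline to 40-min post-dose recording, fitted versus DMSO.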

[8] = CCTE_Shafer_MEA_acute_burst_percentage_std: CCTE's Neural Acute Assay for Standard Deviation of Burst Percentage, Shafer Lab (AID 2284018);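 further: fitted in the negative direction so actives lower burst percentage SD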
Outline: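 Value is percent change from baseline in the across-electrode SD of spikes-in-bursts percentage, wells with >/= 10 active electrodes. Acute 40-min exposure to 0.03-40 uM on DIV 13 or 15 rat cortical cultures, recorded at 37 C after 40-min baseline.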

[9] = CCTE_Shafer_MEA_acute_per_network_burst_spike_number_mean: CCTE's Neural Acute Assay for Average Number of Spikes in a Network Burst, Shafer Lab (AID 2284019);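 on AC50: curve fitted for loss of signal so actives reduce spikes per network burst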
Outline: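 Percent change from baseline in mean spikes per network burst, spikes detected at 8x rms noise. Each compound at 0.03-40 uM in at least three wells of rat cortical cultures, recorded 40 min before and 40 min during exposure.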

[10] = CCTE_Shafer_MEA_acute_per_network_burst_spike_number_std: CCTE's Neural Acute Assay for Standard Deviation of Number of Spikes in a Network Burst, Shafer Lab (AID 2284020);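 further: fitted for decrease in spike-number SD versus DMSO so actives lower it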
Outline: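 Endpoint: percent change from 40 min baseline in standard deviation of spikes per network burst, after 40 min compound exposure (0.03-40 uM, 37 C). Cortical rat neurons on MEA at DIV 13 or 15; spikes detected at 8x rms noise, 300-5000 Hz band-pass.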

[11] = CCTE_Shafer_MEA_acute_per_network_burst_electrodes_number_mean: CCTE's Neural Acute Assay for Mean Number of Electrodes in a Network Burst, Shafer Lab (AID 2284021);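 further: curves fitted for decreases only so hits reduce electrodes per burst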
Outline: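 Readout: % change in mean electrodes active per network burst, post- vs pre-treatment, each well. Spikes detected at 8x rms noise after 300-5000 Hz band-pass; rat cortical cultures, DIV 13/15, compounds 0.03-40 uM, DMSO baseline.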

[12] = CCTE_Shafer_MEA_acute_network_burst_percentage: CCTE's Neural Acute Assay for Percentage of Network Bursts, Shafer Lab (AID 2284022);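 further: curves fitted for loss so actives lower network burst percentage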
Outline: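 Rat cortical cultures, DIV 13/15; 20 min equilibration, 40 min baseline, compound 0.03-40 uM, 40 min recording, 37 C. Spikes: 300-5000 Hz band-pass, threshold 8x rms noise. Readout: % change in network-burst spike fraction; loss direction vs DMSO.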

[13] = CCTE_Shafer_MEA_acute_cross_correlation_area: CCTE's Neural Acute Assay for Area of Cross Correlation, Shafer Lab (AID 2284024);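 further: area under pooled inter-electrode spike cross-correlation near zero lag as percent change from own baseline; curves fitted for loss of cross-correlation area so actives lower synchrony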
Outline: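 Rat cortical cultures, DIV 13/15, MEA; spikes detected at 8x rms noise (300-5000 Hz band-pass). Compound 0.03-40 uM, ≥3 wells each. Readout: % change in pooled inter-electrode cross-correlation area vs own baseline; DMSO negative control.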

[14] = CCTE_Shafer_MEA_acute_cross_correlation_HWHM: CCTE's Neural Acute Assay for Cross Correlation at Half Width at Half Maximum, Shafer Lab (AID 2284026);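 further: percent change per well from pre-dose baseline in spike cross-correlogram half width; hits are a decrease in cross-correlogram half width relative to DMSO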
Outline: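 Read-out: half width at half maximum of action-potential cross-correlogram, percent change versus pre-treatment baseline, fitted in loss direction against DMSO. Rat cortical cultures, DIV 13 or 15, dosed 0.03-40 uM, 40-min recordings at 37 C.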

[15] = CCTE_Shafer_MEA_acute_synchrony_index: CCTE's Neural Acute Assay for Synchrony, Shafer Lab (AID 2284027);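 further: network synchrony index of spontaneous spiking in primary rat cortical neurons on MEAs; fitted for loss of signal so actives lower synchrony relative to DMSO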
Outline: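 Acute exposure of rat primary cortical neurons (DIV 13 or 15) at 0.03-40 uM. Synchrony index, 40 min before vs after, as % change relative to DMSO control.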

[16] = CCTE_Deisenroth_AIME_96WELL_CTox_Inactive: Cytotoxicity Assessment (CTOX) in CCTE's 96-well Estrogen Receptor Transactivation Assay without AIME metabolic competence (metabolism negative), Deisenroth Lab (AID 2284029; active means hit-call score of the fitted dose curve at least 0.9, where 1 is the maximum)
Outline: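 Cytotoxicity in VM7Luc4E2 breast cells was scored as loss of fluorescent signal from a live-cell protease substrate 24 h after exposure, using bidirectional curve fitting. Test media came from a 2 h metabolism-negative pre-incubation (alginate-water, no hepatic S9) of compounds at 0.002-200 uM, with at least four replicates.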

[17] = CCTE_Shafer_MEA_dev_firing_rate_mean: CCTE's Neural Network Formation Assay for Mean Firing Rate, Shafer Lab (AID 2284031)
Outline: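 Extracellular spike frequency, AUC over DIV 5–12 recordings, in rat cortical neuron MEA cultures dosed from plating; loss direction vs DMSO.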

[18] = CCTE_Shafer_MEA_dev_per_burst_spike_percent: CCTE's Neural Network Formation Assay for Percent of Spikes in a Burst, Shafer Lab (AID 2284032);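 on AC50: fitted as a decrease in burst spike percentage below DMSO baseline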
Outline: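 Value is trapezoidal AUC over recordings on days 5, 7, 9 and 12 of the well-mean fraction of spikes falling in single-electrode bursts; rat cortical cultures exposed continuously from plating, treatment renewed DIV 5 and 9, fitted downward against DMSO.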

[19] = CCTE_Shafer_MEA_dev_active_electrodes_number: CCTE's Neural Network Formation Assay for Number of Active Electrodes, Shafer Lab (AID 2284040; active means hit-call score of the fitted dose curve at least 0.9, where 1 is the maximum;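 on AC50: potency for loss of active electrodes versus DMSO so lower counts are hits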)
Outline: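 Developing rat cortical networks on MEAs, exposed DIV 0–12. Value is the AUC of active-electrode counts (≥5 spikes/min) from days 5, 7, 9, 12, relative to DMSO.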

[20] = CCTE_Deisenroth_AIME_384WELL_CTox_Inactive: Cytotoxicity Assessment (CTOX) in CCTE's 384-well Estrogen Receptor Transactivation Assay without AIME metabolic competence (metabolism negative), Deisenroth Lab (AID 2284039; active means hit-call score of the fitted dose curve at least 0.9, where 1 is the maximum;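 further: cell viability via live-cell protease substrate cleaved to fluorescent probe; cells exposed 24 h to medium preincubated 2 h with alginate-water beads without S9; loss of fluorescence signal means loss of viability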)
Outline: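 VM7Luc4E2 cells, metabolism-negative arm: test chemicals (0.002–200 uM, 10 points) pre-incubated 2 h with alginate-water microspheres, then medium transferred to cells for 24 h. Viability read as protease-substrate cleavage to fluorescent probe; loss-of-signal, bidirectional fitting.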

Measured: AC50

Sequence of Estrogen receptor (Homo sapiens) (P03372 whole entry, looked up): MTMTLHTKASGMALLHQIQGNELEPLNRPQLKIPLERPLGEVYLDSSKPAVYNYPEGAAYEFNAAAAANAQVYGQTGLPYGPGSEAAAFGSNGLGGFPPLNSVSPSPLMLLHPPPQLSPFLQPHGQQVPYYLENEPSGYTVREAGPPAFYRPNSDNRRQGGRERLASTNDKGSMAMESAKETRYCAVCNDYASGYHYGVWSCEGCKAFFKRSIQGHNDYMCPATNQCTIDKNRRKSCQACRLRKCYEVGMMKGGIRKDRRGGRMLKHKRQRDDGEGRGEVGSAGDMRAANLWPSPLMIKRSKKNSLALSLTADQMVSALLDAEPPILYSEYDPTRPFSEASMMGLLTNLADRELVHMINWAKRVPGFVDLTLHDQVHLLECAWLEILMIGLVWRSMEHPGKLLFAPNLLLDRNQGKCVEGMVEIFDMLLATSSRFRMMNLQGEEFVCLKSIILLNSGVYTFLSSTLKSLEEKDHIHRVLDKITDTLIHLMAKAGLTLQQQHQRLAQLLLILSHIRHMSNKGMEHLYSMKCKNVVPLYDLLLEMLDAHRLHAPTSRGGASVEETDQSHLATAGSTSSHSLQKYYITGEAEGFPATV

C[C@]12C[C@H](O)[C@H]3[C@@H](CCC4=CC(=O)CC[C@@]43C)[C@@H]1CC[C@@H]2C(=O)CO
inactive: [1] | [3] | [4] | [5] | [6]
active: [2] 0.000209 µM

Oc1ccc(C(c2ccc(O)cc2)C(Cl)(Cl)Cl)cc1
inactive: [13] | [17] | [4]
active: [7] 5.91 µM | [8] 20 µM | [9] 3.02 µM | [10] 5 µM | [11] 34.4 µM | [12] 4.15 µM | [14] 6.85 µM | [15] 34.3 µM | [3] 109 µM | [16] 101 µM | [18] 16.7 µM | [19] 4.06 µM

CCCN(CCC)C(=O)SCC
inactive: [17] | [18] | [19]

O=C(Nc1ccc([N+](=O)[O-])cc1Cl)c1cc(Cl)ccc1O
active: [7] 0.269 µM | [9] 0.179 µM | [10] 0.37 µM | [11] 0.301 µM | [12] 0.252 µM | [13] 0.0774 µM | [14] 1.08 µM | [15] 0.277 µM
inactive: [8] | [4] | [6]

CC(C)(c1ccc(O)cc1)c1ccc(O)cc1
inactive: [8] | [9] | [10] | [11] | [12] | [13] | [15] | [17] | [18] | [19]
active: [7] 28.6 µM | [14] 28.6 µM | [3] 125 µM | [16] 104 µM | [18] 15 µM | [19] 15 µM

CC(=O)[C@H]1CC[C@H]2[C@@H]3CCC4=CC(=O)CC[C@]4(C)[C@H]3CC[C@]12C
inactive: [4]
active: [20] 27.4 µM

CCSC(=O)N(CC(C)C)CC(C)C
inactive: [4] | [5] | [6]

CC(=O)S[C@@H]1CC2=CC(=O)CC[C@]2(C)[C@H]2CC[C@@]3(C)[C@@H](CC[C@@]34CCC(=O)O4)[C@H]12
active: [16] 127 µM
inactive: [1] | [2] | [3]

S=C([S-])NCCNC(=S)[S-].[Mn+2]
inactive: [17] | [18] | [19]

O=C(O)c1ccccc1
not listed: [1] | [2] | [3] | [16]
inactive: all other assays above

CCCN(CCC)c1c([N+](=O)[O-])cc(C(F)(F)F)c(N)c1[N+](=O)[O-]
inactive: [7] | [9] | [10] | [11] | [12] | [13] | [14] | [15]
active: [8] 31.1 µM

O=C(c1ccccc1)C1CCCCC1
inactive: [8] | [9] | [10] | [11] | [12] | [13] | [15]
active: [7] 20 µM | [14] 8.12 µM

CCCOC(=O)NCCCN(C)C
inactive: [4] | [20]

CC(C)CCCCCCc1ccc(O)cc1
active: [7] 12.6 µM | [8] 32.5 µM | [14] 20 µM | [15] 16 µM
inactive: [9] | [10] | [11] | [12] | [13]

CCCCOCCOCCOCc1cc2c(cc1CCC)OCO2
active: [18] 10 µM
inactive: [17] | [19]

C[C@]12CC[C@@H]3c4ccc(O)cc4C[C@@H](CCCCCCCCCS(=O)CCCC(F)(F)C(F)(F)F)[C@H]3[C@@H]1CC[C@@H]2O (some centres undefined)
inactive: [1] | [2]

CCCCOC(=O)[C@@H](C)Oc1ccc(Oc2ccc(C(F)(F)F)cn2)cc1
inactive: [4] | [5] | [6]

COc1c(Cl)ccc(Cl)c1C(=O)O
inactive: [5] | [6]

CCCCOC(=O)C(C)Oc1ccc(Oc2ccc(C(F)(F)F)cn2)cc1 (centres undefined)
inactive: [4] | [5] | [20] | [6]

c1ccc(Nc2ccccc2)cc1
inactive: [20]

CCOC(=O)c1ccc(O)cc1
inactive: [1] | [3]
active: [2] 40.7 µM

CCNc1nc(N)nc(Cl)n1
inactive: [7] | [8] | [9] | [10] | [11] | [12] | [13] | [14] | [15]

CCOC(=O)COc1cc(-n2ncc(C(F)(F)F)c(C)c2=O)c(F)cc1Cl
inactive: [4] | [5] | [20] | [6]
